Bioassay records as filed in PubChem BioAssay.
Compounds with a hit are over-represented: about 7.9% of the library has one in this group of screens.
Lassa entry inh – inhibitors of Lassa virus binding or cell entry; Lassa virus pseudotype entry inhibition, cell reporter; Potency, µM (top dose mostly 37.9 µM), without a hit: at the highest dose activity change, negative = inhibition, most hits filed as inhibitors; hit rate 1.2% among 300,000; calls by dose curve; tested in HEK293 cells; note: potency is the fitted concentration of half-maximal effect; nearly all actives have a fitted effect of over 50% in size
HCV inh – inhibitors of hepatitis C virus infection; Huh7.5.1 HCVcc-Cre infection, luciferase reporter, 44 h; Potency, µM (titrated, usually from 41.8 µM), for the others: at the highest dose activity change, negative = inhibition, actives largely listed as inhibitors; hit rate 3.4% among 340,000; active = well fitted inhibition curve with a large enough effect; inconclusive = small, poorly fitted or top-dose-only effect, or another doubt; inactive = no such curve, though single readings can be large or run the other way; note: potency is the fitted concentration of half-maximal effect
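Antiviral activity was scored by luciferase reporter output from cells infected with HCVcc-Cre (~0.5 moi) in presence of compound, 44 h infection period, cells seeded 1,000/well 4 h prior.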
Marburg entry inh – inhibitors of Marburg virus binding or cell entry; Marburg virus pseudotyped entry inhibition, cell reporter; Potency, µM (titrated, usually from 37.8 µM), inactives show at the top dose activity change, negative = inhibition, hits mostly inhibitors; hit rate 1.8% among 300,000; calls by dose curve; tested in HEK293 cells; note: potency is the fitted concentration of half-maximal effect
FMDV antiviral – blocks foot and mouth disease virus; FMDV antiviral cell-based qHTS; Potency, µM (titrated, usually from 57.9 µM), for the others: at the highest dose activity change, negative = inhibition, actives largely listed as inhibitors; hit rate 1.2% among 410,000; AID 1159524; calls by dose curve; tested in HEK293T cells; note: read-out not given here; potency is the fitted concentration of half-maximal effect; nearly all actives have a fitted effect of over 45% in size
HCMV inh – human cytomegalovirus inhibition | HFF cells, HCMV-luciferase reporter, 72 h; hits give low values | activity change, negative = inhibition, % at 57.5 µM | hit rate 4.5% among 410,000; in the data active = activity change below about -60%; inconclusive = no clear call, values can overlap the other calls; inactive = above about -39%
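Inhibition of viral replication was scored as loss of reporter luminescence in HFFs infected with HCMV-luciferase (MOI 1 PFU/cell) for 72 h; compounds tested at 2 doses, normalized to buffer and Salinomycin controls.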
Numbers without * were called inactive; ? = inconclusive; . = no result shown; ! = not active in a repeat; [ ] = dose if it differs, or a comment. % is set by controls: 0 for no effect and ±100 for the full control effect.

SMILES	Lassa entry inh	HCV inh	Marburg entry inh	FMDV antiviral	HCMV inh
CCCSc1ccc2nc(NC(=O)OC)[nH]c2c1	2.06µM*	-21.0%	?	40.9%	-19.7
Cc1ccc(C(=S)N2CCCCCC2)cc1	8.9%	14.3%	21.7%	-18.1%	-18.4
Cc1ccc(-n2c(=O)c3c4c(sc3n(CC(=O)Nc3ccccc3C)c2=O)CCCCC4)cc1C	5.1%[46.1 µM]	.	?	3.1%	7.0
CN(C)S(=O)(=O)c1cccc(C(=O)NCCc2ccccc2)c1	?	-12.2%	?	?	23.2
COc1ccc(C2=Nn3c(nnc3-c3ccccc3OC)SC2)cc1OC1CCOC1 (stereo unspecified)	.	.	.	-25.0%	-90.2*
COc1cccc(-c2cc(NC=O)c3ncc(-c4cc(OC)c(OC)c(OC)c4)n3c2)c1	.	.	.	?	-81.2*
O=C(CSc1ncnc2ccccc12)c1cccs1	?	3.1%	?	-39.4%	1.3
COc1ccc(N2CCN(C(=O)c3cn(C4CCCC4)c(=O)c4c3c3ccccc3n4C)CC2)cc1	?	?	8.91µM*	15.6%	37.2
CCC(=O)Nc1sc2c(c1C(N)=O)CCN(C(C)=O)C2	.	2.0%	.	-21.3%	19.2
COc1ccccc1CNc1ccnc(-c2ccc3c(c2)OCO3)n1	.	.	.	15.2%	.
Cc1ccccc1NC(=S)N1CCN(Cc2ccc3c(c2)OCO3)CC1	-1.8%	9.4%	?	?	-28.1
CCOc1cc(C(=O)Nc2cccc(-c3nc4ccccc4o3)c2)cc(OCC)c1OCC	?	.	-21.0%[46.1 µM]	0.0%	4.5
N#CC(C#N)=C(Nc1ccc(F)cc1)SCc1cccc(F)c1	12.6µM*	10µM*	7.08µM*	?	-98.6*
COc1cccc(-c2cnc3c(NC=O)cc(-c4cccc(C(=O)N(C)C)c4)cn23)c1	.	.	.	-19.6%	-27.1
COc1cc(C(=O)OCc2cc3ccccc3[nH]c2=O)cc(OC)c1OC	-23.5%	-3.0%	2.0%	27.9%	-86.1*
COc1cc(OC)c(C(=O)NC2CCCc3ccccc32)cc1OC (stereo unspecified)	?	-2.4%	?	2.8%	5.0
Brc1cc(Br)c2ncnc(N3CCCCC3)c2c1	-25.4%	?	-19.6%	?	-103.9*
CC(Nc1nc(-c2ccncc2)nc2ccccc12)c1ccccc1 (stereo unspecified)	.	?	.	?	53.6
CNC(=O)c1ccccc1NC(=O)c1cccc(S(=O)(=O)N2CCCCC2)c1	-17.6%	-11.9%	0.8%[46.1 µM]	2.7%	-38.1
CCCc1nc(SCC(=O)N2CCC(Cc3ccccc3)CC2)c2c(=O)n(C)c(=O)n(C)c2n1	.	10µM*!	-0.8%	?	-22.8
O=C(Cn1c(=O)nc(-c2ccccc2)c2cc(Cl)ccc21)NCc1ccccc1	-8.6%[46.1 µM]	.	.	14.1µM*	?
Cc1ccc(C)c(N2CCN(C(=O)CCc3nc(-c4ccc(Cl)cc4)no3)CC2)c1	.	20.7%	.	-18.7%	12.7
O=C(COC(=O)c1cc([N+](=O)[O-])ccc1N1CCCC1)Nc1ccccc1OC(F)F	-3.5%	12.6µM*	-3.6%	?	-8.8
O=C(NCC(c1ccco1)N1CCc2ccccc21)c1cccc([N+](=O)[O-])c1 (stereo unspecified)	5.62µM*	-22.5%	?	-27.4%	-3.8
CCN(CC)c1ccc(NC(=S)Nc2ccc(F)cc2)cc1	-9.6%	11.2µM*	?	15.2%	47.1
SMILES	Lassa entry inh	HCV inh	Marburg entry inh	FMDV antiviral	HCMV inh
CC1(C(=O)NS(=O)(=O)c2ccc(Cl)cc2)CCN1C(=O)CCc1cccs1 (stereo unspecified)	.	.	.	2.0%	19.5
Cc1ccc(OCCN2C(=O)C(=O)c3cc(C)ccc32)cc1	.	?	.	-3.5%	-92.3*
CCOC(=O)N1CCc2c(sc(NCc3ccc(N(C)C)cc3)c2C(=O)Nc2ccc(OC)cc2)C1	?	.	.	-4.4%	-65.4*
COc1ccc(C=NN=C2c3ccccc3-c3ccccc32)cc1OC	4.5%[46.1 µM]	?	-2.9%	-15.9%	-29.7
CC(=O)c1sc(NC(=O)COc2ccc(C(C)C)c(C)c2)nc1C	3.9%	2.51µM*	23.2%[46.1 µM]	-26.8%	-37.6
CCCCC#C[C@@H]1C=C[C@H](Oc2ccc(C(=O)OC)cc2)[C@@H](COC(=O)OCC)O1	.	.	16.2%[14.2 µM]	.	.
